Test [1] is described as follows: NCI Yeast Anticancer Drug Screen. Data for the rad50 strain (AID 155).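 Also: 0% = growth of vehicle-only cultures of the same strain.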 The note with it: S. cerevisiae rad50 strain growth inhibition; at 50.0 µM; stronger effect = higher value. The gist of the method: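 DNA repair mutant yeast, compound exposure, growth read-out; inhibition is taken relative to vehicle.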
The nature of test [2]: NCI Yeast Anticancer Drug Screen. Data for the mec2-1 strain (AID 157). The note with it: S. cerevisiae mec2-1 strain, at 50.0 µM, stronger effect = higher value. The gist of the method: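 Mutant yeast (mec2-1) grown with compound; growth inhibition relative to vehicle control reported.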
Test [3] is described as follows: NCI Yeast Anticancer Drug Screen. Data for the sgs1 mgt1 strain (AID 161).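 Also: 0% = growth of cultures given vehicle only.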 The note with it: S. cerevisiae sgs1 mgt1 strain, at 50.0 µM, stronger effect = higher value. The gist of the method: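 Compounds are added to genetically altered yeast, and growth is compared with cultures given vehicle alone to give percent inhibition.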
Test [4] can be described thus: NCI Yeast Anticancer Drug Screen. Data for the cln2 rad14 strain (AID 165).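 Also: 0% = growth equal to vehicle treated cultures.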 The note with it: S. cerevisiae cln2 rad14 strain, at 50.0 µM, stronger effect = higher value. Put shortly: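 Readout is yeast growth inhibition versus vehicle-treated controls, using a strain with cln2 and rad14 alterations exposed to compound.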
Test [5] in a line: NCI Yeast Anticancer Drug Screen. Data for the bub3 strain (AID 167). The note with it: S. cerevisiae bub3 mutant strain, at 50.0 µM, stronger effect = higher value. The gist of the method: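 In this screen, a yeast mutant lacking normal mitotic checkpoint function is challenged with compound. Relative growth versus vehicle gives the inhibition value.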
Test [6] in a line: NCI Yeast Anticancer Drug Screen. Data for the mlh1 rad18 strain (AID 175). The note with it: S. cerevisiae mlh1 rad18 strain growth inhibition; at 50.0 µM; stronger effect = higher value. The gist of the method:
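Genetically defined yeast (DNA repair-deficient) exposed to compounds; growth inhibition determined relative to vehicle.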

This is part of a sample that, as a whole, favours compounds with a hit. Of some 79,000 tested, about 15% had one in any assay. A number with no mark means an inactive call. The source made the active and inactive calls. Rule as the data show it: active = growth inhibition above about 70%; inactive = the rest.

On to `O=C(NC(=O)c1ccccc1F)Nc1ccc(Cl)cc1`, for which the growth inhibition in test [1] is 27.1%; in test [2], 37.3%; in test [3], 24.6%; in test [4] it was 56.8%; in test [5], 49.8%; in test [6], 43.1%.
With `CCOC(=O)C1SCCC1(C)O` (stereo unspecified), the growth inhibition in test [1] was 18.9%; in test [2], 21.7%; in test [3] it was 16.6%; in test [4], 16.8%; in test [5], 3.55%; in test [6], 12.7%.
Regarding `O=C1C(C2CCCCC2)=C2OCC3COC2(O3)c2ccccc21` (stereo unspecified), the growth inhibition is -8.75% in test [1]; -16.6% in test [2]; -20.1% in test [3]; -10.1% in test [4]; -14.6% in test [5]; -30.7% in test [6].
`O=C(O)/C=C/C(=O)Nc1cc(Cl)cc2c1-c1c(Cl)cc(Cl)cc1C2O` (stereo unspecified): the growth inhibition in test [1] was 83.7% (active); in test [2], 54%; in test [3], 84% (active); in test [4], -5.45%; in test [5] it was 11.3%; in test [6] it was 51.9%.
Turning to `CC(=O)NC(C=O)C(O)C(O)C(O)C(=O)O` (stereo unspecified) (tested in a mixture with another compound), the growth inhibition in test [1] is -25.4%; in test [2] it was -31.2%; in test [3], -22.2%; in test [4], 1.8%; in test [5], -22.9%; in test [6], -4.9%.
`Cn1nc2ccc([N+](=O)[O-])cc2[n+]1[O-]`: the growth inhibition is 28.4% in test [1]; -2.45% in test [2]; -2.8% in test [3]; -19.4% in test [4]; 0.05% in test [5]; -17.2% in test [6].
`COc1ccc(/C=C/C(=O)C(CN(C)C)CN(C)C)cc1OC`: the growth inhibition in test [1] was -0.95%; in test [2], -6.7%; in test [3], -25.2%; in test [4], -4.8%; in test [5], -6.55%; in test [6], -16.4%.
`S=C1NCCOc2ccccc21`: the growth inhibition is -8.65% in test [1]; -13.1% in test [2]; -2.5% in test [3]; -8.05% in test [4]; -10.9% in test [5]; -4.55% in test [6].
As to `Cc1onc(-c2ccc(-c3noc(C)c3C(=O)O)cc2)c1C(=O)O`, the growth inhibition is -1.9% in test [1]; -7.75% in test [2]; -3.25% in test [3]; -5.4% in test [4]; -10.4% in test [5]; 11.4% in test [6].
Regarding `COC(=O)Nc1ccc(NC(=O)c2cscn2)c(NC(=O)OC)n1`, the growth inhibition in test [1] is 1.55%; in test [2], 2.7%; in test [3], -2.3%; in test [4], -4.05%; in test [5], 5.75%; in test [6] it was -3.45%.
Consider `CC1=CCC2N=C(c3ccccc3)CC2(C)C1=O` (stereo unspecified), for which the growth inhibition in test [1] was 27.4%; in test [2] it was 21.6%; in test [3], 24.3%; in test [4], -11.3%; in test [5], -46.2%; in test [6], -16.6%.
Turning to `O=C1NC(=O)c2c(Br)c(Br)c(Br)c(Br)c21`, the growth inhibition in test [1] is -20.6%; in test [2], -32.9%; in test [3], 2.35%; in test [4], 9.6%; in test [5] it was -16.6%; in test [6], -1.55%.
Consider `Cc1ccc(NC(=O)c2cccc(C(=O)Nc3ccc(C)c(Cl)c3)c2)cc1Cl`, for which the growth inhibition in test [1] is -28.1%; in test [2], -16.6%; in test [3], -11.2%; in test [4], -35%; in test [5] it was -5.55%; in test [6] it was 8.6%.
As for `Cc1ccc2cccc(OCC(=O)O)c2n1`, the growth inhibition in test [1] is 5.7%; in test [2] it was 13.4%; in test [3], 6.1%; in test [4], 3.45%; in test [5], -8.45%; in test [6], 13.3%.
For `Cc1ccc(S(=O)(=O)N/N=C/c2cc([N+](=O)[O-])cc(I)c2O)cc1`, the growth inhibition was 2.35% in test [1]; -3.6% in test [2]; -4.5% in test [3]; -50.4% in test [4]; -10.6% in test [5]; 4.2% in test [6].
`O=[N+]([O-])c1cc2c3ccccc3ccc2c2ccccc12`: the growth inhibition in test [1] is -5.6%; in test [2], 6.95%; in test [3] it was 12.2%; in test [4], -78.8%; in test [5], 19.6%; in test [6], 21.6%.
On to `CCOc1ccccc1/C=C(/C#N)C(N)=O`, for which the growth inhibition in test [1] is 10.8%; in test [2], -0.5%; in test [3], -26.6%; in test [4], -29.9%; in test [5] it was -50.4%; in test [6] it was -1.3%.
In the case of `CC(=O)Oc1c(OC(C)C)c(C)c(O[Si](C(C)C)(C(C)C)C(C)C)c2[nH]c3ccccc3c12`, the growth inhibition in test [1] was 33.9%; in test [2] it was -5.05%; in test [3] it was -23.2%; in test [4], -10.9%; in test [5], -12.4%; in test [6] it was -29.7%.
Take `CCCCCC(=O)C#Cc1ccccc1`: the growth inhibition in test [1] is 24.1%; in test [2], 11.1%; in test [3], 11.7%; in test [4] it was -7.25%; in test [5] it was -4.9%; in test [6], 20.4%.
Regarding `CCOC(=O)c1c(C)nc(C)c(C(=O)OCC)c1-c1ccnc2ccccc12`, the growth inhibition in test [1] was 0.9%; in test [2], -15.9%; in test [3] it was 17.4%; in test [4], -13%; in test [5] it was -3.95%; in test [6] it was 5.1%.
For `COc1ccc(C(=O)CCN(C)C)c2ccccc12`, the growth inhibition in test [1] is -9.1%; in test [2] it was -19.8%; in test [3] it was -17.1%; in test [4] it was 9.7%; in test [5], -20.3%; in test [6] it was 17.5%.

The values above are taken from PubChem BioAssay (NCI).
